Compound activity (PubChem BioAssay)
The list is not random: actives were taken first. Their share in the collection is about 1.5%.
HUVEC tox TNFa: HUVEC cytotoxicity counter-screen, TNF alpha stimulated. HUVEC TNFalpha-stimulated, Hoechst cell count, imaging. cell count reduction, % at 2 µM. 93,000 compounds, 0.17% hits;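 active = cell count reduction exceeding the screen mean by over 5 SD, scaled to untreated wells per plate, cut at about 78% in these data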;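 note: cells counted after 24 h of TNF alpha exposure following the 1 h pretreatment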
IL1B cytotox: HUVEC cytotoxicity counter-screen, IL-1B stimulated | 94,000 compounds, 0.41% hits | cell count reduction, % at 2 µM | HUVEC cell count loss, Hoechst imaging;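 active = cell count reduction more than 3 SD above the screen-wide mean, cut at about 70% in these data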
IL1B NFkB pot: enhances IL-1B driven NFkB nuclear translocation; 94,000 compounds, 0.3% hits; activation, % at 2 µM; HUVEC IL-1B NFkB p65 nuclear translocation imaging;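 active = activation above 40%, about the mean plus 3 SD, also judged a hit on visual image review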;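 note: percent activation is computed from the nuclear over cytoplasmic p65 intensity ratio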
VCAM1 TNFa inh: reduces TNF alpha induced VCAM1 expression in HUVEC. HUVEC TNFa-induced VCAM-1 immunofluorescence, high-content imaging. inhibition, % at 2 µM. 95,000 compounds, 0.48% hits. AID 802;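 active = inhibition above the batch mean plus 3 SD, with images confirmed as a hit by eye, cut at about 37% in these data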
NFkB transloc inh: blocks IL-1B driven NFkB nuclear translocation in HUVEC cells; HUVEC IL-1B NFkB p65 nuclear translocation imaging; inhibition, % at 2 µM; 94,000 compounds, 0.43% hits;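 active = inhibition above about 30% together with a positive call from visual inspection of the well image, limit read from the data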;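 note: nuclear over cytoplasmic p65 intensity ratio measured by imaging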
Of the large screens only hits and unclear results are named; the others gave an inactive call.

CCOc1ccc(-n2c(SCC(=O)Nc3ccc(OC)cc3)nc3c(c2=O)SCC3)cc1	HUVEC tox TNFa 82, VCAM1 TNFa inh 60
Cc1ccc(CCNC(=O)Cn2cccc2)cc1	IL1B cytotox 88, NFkB transloc inh 98
Cc1c(C(=O)O)c(-c2ccccc2)nn1-c1ccccc1	IL1B cytotox 95 (no result: HUVEC tox TNFa)
COC(=O)C1=C(C)N(C)C(=O)NC1c1cc(Cl)c(O)c(OC)c1 (stereo not drawn)	none
CC(=O)c1cccc(NC(=O)NCc2cccs2)c1	IL1B NFkB pot 46
Cc1cc(C(=O)NC2CCCc3ccccc32)c(C)o1 (stereo not drawn)	none
CN(C)C(=O)C1(c2ccccc2)CCN(S(=O)(=O)c2ccccc2)CC1	IL1B cytotox 90
CC(NC(=O)COC(=O)CCNC(=O)c1ccco1)C12CC3CC(CC(C3)C1)C2 (stereo not drawn)	IL1B NFkB pot 63
COc1ccc(NC(=O)[C@H](CCS(C)(=O)=O)N2Cc3ccccc3C2=O)c(OC)c1	none
O=C(c1ccccc1)N1CCOC12CCN(c1ncc(C(F)(F)F)cc1Cl)CC2	none
Cc1ccc(S(=O)(=O)NCC2CCC(C(=O)NCCCN3CCOCC3)CC2)cc1 (stereo not drawn)	none
Cc1ccc2nc(/C(C#N)=C\c3ccc(N4CCOCC4)o3)[nH]c2c1	none
Cc1ccc(N=C(NO)c2nonc2N)cc1	none
O=C(Nc1nnc(C2CCCC2)s1)C1CCC1	IL1B NFkB pot 40
COc1ccc(OCC(=O)N/N=C2\CCc3ccccc32)cc1	NFkB transloc inh 53.1
